From PubChem
In the library only some 4.1% were active in any assay of this set; here they are far more common.
PglD DTNB: C. jejuni PglD acetyltransferase inhibitors, primary screen, biochemical, DTNB colorimetric, single point | UDP-N-acetylbacillosamine N-acetyltransferase PglD (Campylobacter jejuni) | purified PglD enzyme, DTNB colorimetric CoA detection | inhibition, % at 12.5 µM | 0.098% of 360,000 active | AID 602405, 2012; in the data active = inhibition above about 16%, passing the limit was not always enough; inconclusive = no clear call, values can overlap the other calls
ALR inh: inhibitors of human ALR sulfhydryl oxidase, primary screen, biochemical, H2O2 detection, HRP-luminol luminescence, single point | AID 485317, 2010 | purified ALR, DTT oxidation | inhibition, % (no concentration beside the values) | FAD-linked sulfhydryl oxidase ALR (Homo sapiens), P55789 | 3.8% of 290,000 active;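 active = mean replicate inhibition above about 79%, with every replicate also reaching it, limit read from the data; inconclusive = only one of the two criteria met; inactive = mean below limit and not every replicate reaching it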
HIV Env fusion: inhibitors of HIV-1 Env-driven cell-cell fusion, primary screen, HeLa-JRFL effector, CEM21 target cells, luciferase. 1.1% of 360,000 active. inhibition, % at 12.3 µM;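 active = mean replicate inhibition score of at least 50 and every replicate individually at or above 50; inconclusive = only one of the two criteria met; inactive = mean below 50 and not all replicates reaching 50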;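 also: 0% = plate neutral controls and 100% = maraviroc near 300 nM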
NSD2 HMT inh: NSD2 histone methyltransferase inhibitors, primary screen, biochemical, AlphaScreen, single concentration, set 2. Histone-lysine N-methyltransferase NSD2 (Homo sapiens), O96028. NSD2 peptide methylation, 120 min. AID 743445, 2014. inhibition, % at 12.5 µM. 0.54% of 310,000 active; in the data active = inhibition above about 50%
CFTR F508del cor: F508del CFTR correction, initial screen, CFBE line, single point; CFBE cells, YFP halide quenching; stimulated with forskolin plus potentiator P3; % fluorescence drop versus neutral controls; activity (quench increase), % at 7.58 µM; 0.36% of 350,000 active; AID 720511, 2013;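 active = mean added fluorescence quench of at least 8% versus neutral control, with both replicates also reaching 8%; inconclusive = only one of the mean or replicate conditions met; inactive = mean below 8% and not both replicates reaching 8%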;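 also: cells transiently co-express mutant CFTR-F508del with the halide-sensitive YFP; corrector assay measuring rescue of mutant channel to the surface after 24 h compound exposure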
Casp6 inh: human caspase-6 inhibitors, primary screen, biochemical, VEID-R110 fluorescence, single point, set 2 | P55212 | purified caspase-6, Z-VEID-R110 cleavage fluorescence | inhibition, % at 12.5 µM | 0.53% of 350,000 active | AID 686996, 2013;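 active = mean inhibition across replicates at least about 35%, with every replicate also reaching that limit, limit read from the data; inconclusive = only one of the two criteria met; inactive = neither criterion met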;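 also: 0% = median of neutral control wells and 100% = no fluorescence left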
Numbers without * were called inactive; ? = inconclusive; · = no result given; [ ] = dose if it differs, or a comment.

SMILES	PglD DTNB	ALR inh	HIV Env fusion	NSD2 HMT inh	CFTR F508del cor	Casp6 inh
O=C(CSc1ccc(Cl)cc1)N1CCN(c2ncc(C(F)(F)F)cc2Cl)CC1	1	-5	22	1	·	·
O=c1[nH]c(N/N=C\c2ccc(F)cc2)nc2ccccc12	·	4	-83	2	0	1
CN(C)CCCNc1c2c(nc3ccccc13)CCC2	3	-5	2	7	3	-112
CCOC(=O)CSc1nc2sc3c(c2c(=O)n1-c1ccc(OCC)cc1)CCN(C)C3	-8	94*	32	2	-2	1
Cc1ccc2nc(/C(C#N)=C/c3ccccc3C(=O)O)[nH]c2c1	-3	·	-12	5	2	9
Cc1ccc(NC(=O)NCc2nc3ccccc3n2C)cc1	-5	1	1	2	-1	-2
CC(=O)N1CCN=C1SCc1ccc(F)cc1	-2	99*	11	·	3	-2
COCC(=O)Nc1ccc2c(c1)C(=O)N(C)[C@H]1CC[C@H](CC(=O)NC3CCCC3)O[C@H]1CO2	2	·	57*[16.7 µM]	·	2	·
Cc1ccc(-c2nc(CS(=O)CC(=O)NC3CCCCC3)c(C)o2)cc1 (configuration not stated)	2	99*	7	2	-2	3
CCN(CC)CCN(Cc1cc2cc3c(cc2[nH]c1=O)OCO3)C(=S)NCCCOC	-2	-7	-16	8	2	0
C[C@H](CO)N1C[C@H](C)[C@H](CN(C)C(=O)Cc2ccccc2)OCc2ccccc2-c2c(n(C)c3ccccc23)C1=O	-1	·	58*[16.7 µM]	·	-4	·
COc1ccc(S(=O)(=O)Nc2ccc(S(=O)(=O)N(C)C)cc2)cc1[N+](=O)[O-]	·	·	-1	0	·	4
CCOc1ccc(-n2c(C)cc(/C=C3/C(=N)N4C(=NC3=O)SN=C4S(C)(=O)=O)c2C)cc1	·	98*	-8	·	5	28
O=C(CCc1[nH]c2ccccc2c1Sc1ccccc1)NCCO	·	99*	-25	0	·	·
O=C(NCC(c1ccco1)N1CCc2ccccc2C1)c1ccc(Cl)cc1 (configuration not stated)	4	0	-13	0	-1	63*
C[C@H](CO)N1C[C@H](C)[C@H](CN(C)C(=O)c2ccncc2)OCCCC[C@H](C)Oc2ccc(NC(=O)CCCCCC(=O)Nc3ccccc3N)cc2C1=O	-1	·	-3[16.7 µM]	·	-1	-1
O=C(O)c1cc(NCc2ccccc2)ccc1N1CCOCC1	-1	49	·	1	·	·
CC1=CC(C)(C)N(C(=O)c2ccccc2)c2ccc(C)cc21	-3	·	94*	-2	·	·
CC(=O)c1ccc(N/N=C(/C(N)=O)C2=NC(C)(C)Cc3ccccc32)cc1	-3	-4	15	12	·	·
O=C(NCC(c1ccco1)N1CCc2ccccc21)c1c(F)cccc1F (configuration not stated)	-2	29	-2	0	0	2
CC(C)C[C@H](N)c1nnc(S(=O)(=O)Cc2ccc(F)cc2)o1	6	98*	·	·	·	·
CC(=O)Nc1ccc(SC(C)C(=O)NC(N)=O)cc1 (configuration not stated)	0	99*	-48	·	·	·
Cc1cccc(COCC(Cc2ccccc2)N2CCN(C(=O)c3cc(Cl)cc(Cl)c3)CCC2=O)c1 (configuration not stated)	-1	68	·	·	·	·
CCc1c(O)nc(SCC(=O)Nc2nc3ccccc3s2)n(-c2ccc(C)cc2)c1=O	-4	98*	-1	-3	-2	1
N#C[C@@H]1[C@H](c2ccc(-c3ccccc3F)cc2)[C@@H](CO)N1C(=O)c1ccccn1	0	·	57*[16.7 µM]	·	0	-1
SMILES	PglD DTNB	ALR inh	HIV Env fusion	NSD2 HMT inh	CFTR F508del cor	Casp6 inh
Cn1cnc(S(=O)(=O)N2CC[C@@H]3[C@@H](CO)Nc4ccc(-c5ccccc5F)cc4[C@@H]32)c1	0	·	·	·	1	·
COc1ccc(NC(=O)CSc2nc(N)c(C(=O)Nc3ccc(N(C)C)cc3)s2)cc1	4	99*	·	0	·	·
O=C1C=CC(O)(c2cc(=O)c3c(O)cc(O)cc3o2)C=C1	-4	63	-255	·	17*	34
Oc1ccc2c(c1)OCC1(O)Cc3cc(O)c(O)cc3C21 (configuration not stated)	-1	·	·	·	5	31
Cc1cc(-c2n[nH]c(=S)n2/N=C/C(Cl)=C/c2ccccc2)n[nH]1	-157	96*	-35	11	·	·
Cn1cnc(S(=O)(=O)N[C@H]2C=C[C@@H](CC(=O)NCC3CC3)O[C@@H]2CO)c1	-1	·	8[16.7 µM]	·	0	0
Cc1ccc(-n2[nH]c(C)c(C=Nc3ccc4[nH]c(=O)[nH]c4c3)c2=O)cc1C	0	92*	·	0	·	·
Cc1nc2c(-c3ccccc3)c(C)nn2c(C)c1CCC(=O)O	-3	·	-5	·	3	0
COc1ccc2c3c(n(C)c2c1)[C@@H](CO)N(C(=O)C1CCCC1)CC31CN(C(=O)Nc2cccc(F)c2)C1	·	·	·	·	-3	-2
FC(F)(F)c1nc(N2CCCC2)ncc1-c1nnnn1-c1ccc(Cl)cc1	·	-5	58*	·	·	·
COc1ccc(-c2cc([N+](=O)[O-])ccc2OCC(=O)N(C)CC(=O)Nc2ccc(C)cc2)cc1	4	·	104*	-1	3	-6
COc1cccc(NC(=O)Nc2ccc3c(c2)C(=O)N(C)C[C@H](OC)[C@@H](C)CN(C)[C@@H](C)CO3)c1	-2	·	-18[16.7 µM]	·	0	2
O=C(C1CCCC1)N1CC2(C1)[C@H](c1ccccc1)[C@@H](CO)N2C(=O)c1cccnc1	·	·	·	·	1	1
C[C@@H]1CN([C@@H](C)CO)C(=O)c2cc(-c3ccccc3F)cnc2O[C@H]1CN(C)Cc1cccc(C(=O)O)c1	0	·	-48[16.7 µM]	·	0	4
O=C(c1ccc2c(c1)N(Cc1ccccc1)CCS2)N1CCOCC1	-1	99*	4	3	-4	1
CC(=O)N(C)C[C@H]1Oc2cc(-c3ccccc3F)ccc2S(=O)(=O)N([C@@H](C)CO)C[C@H]1C	3	·	1[16.7 µM]	·	-1	-1
CCOc1ccc(N(CC(=O)Nc2cc(Cl)ccc2C)S(C)(=O)=O)cc1	-5	-7	33	-3	4	57*
CCOC(=O)c1c(Cc2ccccc2)c[nH]c1C	2	95*	-2	2	-1	-3
Cn1c(CNc2nc3ccccc3n2C)nc2ccccc21	-3	-3	-45	1	·	·
Cc1ccc(/C=N/NC(=O)c2c(-c3ccccc3)noc2C)c(O)c1	5	20	42	0	11*	-5
Oc1c(CN2CCCCC2)ccc2cccnc12	-3	·	4	·	-4	69*
